Screens deposited in PubChem BioAssay by National Center for Advancing Translational Sciences (NCATS).
This is a sample that favours compounds with a hit; in the whole collection about 2.4% have one here.
Caspase-7 inhib = blocks human caspase-7 allosterically or competitively. P55210. recombinant caspase-7, Ac-DEVD-AFC fluorescence rate. Potency, µM (doses to about 57.5 µM), for the others: at the highest dose activity change, negative = inhibition, most hits filed as inhibitors. 75,000 tested, 0.02% active. AID 889; active = well fitted inhibition curve with a large enough effect in the main read-out, with a control signal flat, not every such curve was filed as active; inconclusive = small, poorly fitted or top-dose-only effect, or a change in a side signal; note: % of control where 0% means no effect
Target sequence (P55210 24-198 limits assumed): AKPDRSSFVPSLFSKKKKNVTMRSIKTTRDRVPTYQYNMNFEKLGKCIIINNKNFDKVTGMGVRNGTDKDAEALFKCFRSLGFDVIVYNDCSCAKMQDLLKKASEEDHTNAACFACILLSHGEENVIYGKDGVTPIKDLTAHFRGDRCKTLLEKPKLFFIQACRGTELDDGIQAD
Target sequence (P55210 207-303 limits assumed): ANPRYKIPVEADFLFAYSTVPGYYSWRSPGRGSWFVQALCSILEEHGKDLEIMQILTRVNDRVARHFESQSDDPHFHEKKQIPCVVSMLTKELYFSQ
Tau filament bind = binds recombinant human tau filaments | Potency, µM (titrated, usually from 57.1 µM), without a hit: top-dose activity change, negative = inhibition | 71,000 tested, 2% active | recombinant tau filaments, thioflavin S fluorescence, 15 h; filaments grown with octadecylsulfate alongside compound | P10636;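 note: % is set by controls: 0 for no effect and ±100 for the full control effect; actives lower thioflavin S fluorescence by blocking filaments or displacing dye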
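ThS-based fibril read: tau 1 uM final, inducer ODS 30 uM final, 37 C for 15 h, ex 450/em 510 nm.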
Hsp90 Hop PPI = changes Hsp90-Hop TPR2A binding signal, up or down; AlphaScreen TPR2A-His6 binding biotin-Hsp90 C-terminal peptide; Potency, µM (highest dose often 57 µM), without a hit: top-dose activity change, negative = inhibition; 71,000 tested, 0.44% active; active = well fitted curve in either direction with a large enough effect; inconclusive = small, poorly fitted or top-dose-only effect, or another doubt; note: % is set by controls: 0 for no effect and ±100 for the full control effect
15-hLO inh = blocks human 15-lipoxygenase activity; P16050; purified 15hLO-1, xylenol orange hydroperoxide absorbance; Potency, µM (doses to about 57.1 µM), for inactives: top-dose activity change, negative = inhibition, hits mostly inhibitors; 74,000 tested, 1.4% active; AID 887; note: % is set by controls: 0 for no effect and ±100 for the full control effect; nearly all actives have a fitted effect of over 55% in size
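Hydroperoxide formed from arachidonic acid (50 uM) by purified human 15hLO-1 (40 nM) oxidizes ferrous iron, and the ferric-xylenol orange complex is read at 573 versus 405 nm. Compounds were preincubated 15 min; reaction ran 6 min at room temperature.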
15-hLO-2 inh = blocks human 15-lipoxygenase 2 activity. Potency, µM (top dose mostly 57.1 µM), without a hit: at the highest dose activity change, negative = inhibition, most hits filed as inhibitors. 110,000 tested, 0.56% active. O15296. AID 881. purified 15hLO-2, xylenol orange hydroperoxide absorbance; note: % is set by controls: 0 for no effect and ±100 for the full control effect; nearly all actives have a fitted effect of over 60% in size
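Screening format was qHTS against 50 nM purified 15hLO-2 in Hepes pH 7.5 with detergent. Activity follows hydroperoxide formation from 45 uM arachidonic acid, measured as 573:405 nm absorbance ratio of the ferric-xylenol orange complex.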
Casp1 inh = blocks human caspase-1 allosterically or competitively. P29466. Caspase-1 enzyme, Ac-WEHD-AFC fluorogenic rate. Potency, µM (highest dose often 57.5 µM), without a hit: at the top dose activity change, negative = inhibition, most hits filed as inhibitors. 75,000 tested, 0.03% active;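 note: plate controls were vehicle for no effect and no substrate for full effect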
Target sequence (P29466 120-297 limits assumed): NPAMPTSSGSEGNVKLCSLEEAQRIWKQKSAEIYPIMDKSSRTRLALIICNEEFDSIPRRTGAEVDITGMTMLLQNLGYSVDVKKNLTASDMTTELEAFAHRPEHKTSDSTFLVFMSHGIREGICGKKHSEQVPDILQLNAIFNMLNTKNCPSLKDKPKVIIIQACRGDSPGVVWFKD
Target sequence (P29466 317-404 limits assumed): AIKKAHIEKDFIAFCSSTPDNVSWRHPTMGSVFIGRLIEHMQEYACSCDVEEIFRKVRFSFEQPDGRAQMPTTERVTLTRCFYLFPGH
Starred values were filed as active, the others as inactive; [ ] = remark or other dose. Unless noted, calls come from the whole dose curve; as a rule, active = well fitted curve in the direction sought with a large enough effect; inconclusive = small, poorly fitted or top-dose-only effect, or another doubt; inactive = no such curve, though single readings can be large; an effect the other way counts as inactive or inconclusive. Potency is the fitted concentration of half-maximal effect.

What do the screens show for `CCOC(=O)C1CCN(c2nc3ccccc3nc2C(C#N)C(=O)OCCOC)CC1` (stereo not drawn)?
15-hLO-2 inh: -13%

How did O=c1cnc2ccccc2n1CC1CCCCC1 do in these assays?
Caspase-7 inhib: -1%; Tau filament bind: -6%; Hsp90 Hop PPI: -4%; 15-hLO inh: -4%; 15-hLO-2 inh: -1%; Casp1 inh: -1%

How did Clc1ccccc1-c1nnc2sc(-c3ccco3)nn12 do in these assays?
15-hLO-2 inh: -10%

Results for COc1ccc(CNc2cc(-c3ccccc3OC)ncn2)c(OC)c1 ?
Caspase-7 inhib: -6%; Tau filament bind: 0%; Hsp90 Hop PPI: -12%; 15-hLO inh: 25µM*; 15-hLO-2 inh: -13%; Casp1 inh: -5%

How did COc1ccc(Nc2nc3ccccc3nc2C)cc1 do in these assays?
Caspase-7 inhib: 0%; Tau filament bind: 20µM*; Hsp90 Hop PPI: 4%; 15-hLO inh: -14%; 15-hLO-2 inh: 4%; Casp1 inh: -1%

What do the screens show for `N#Cc1c(-c2ccco2)cc(C2CC2)nc1SCC(=O)c1ccccc1`?
Caspase-7 inhib: -20%; Tau filament bind: 44%; Hsp90 Hop PPI: -11%; 15-hLO inh: 16µM*; 15-hLO-2 inh: -11%; Casp1 inh: -11%

What do the screens show for `O=c1c(-c2ccccc2)nc2cncnc2n1Cc1ccccc1`?
Caspase-7 inhib: -17%; Tau filament bind: 20µM*; Hsp90 Hop PPI: 3%; 15-hLO inh: -2%; 15-hLO-2 inh: 11%; Casp1 inh: -5%

What do the screens show for `Cc1ccc(NC(=O)CSc2nccc(=O)[nH]2)c(S(=O)(=O)N2CCOCC2)c1`?
Caspase-7 inhib: 7%; Tau filament bind: -6%; Hsp90 Hop PPI: 1%; 15-hLO inh: 0%; 15-hLO-2 inh: 3%; Casp1 inh: 1%

What do the screens show for `Cc1ccc2[nH]c3c(c2c1)CN(C(=O)CN1CCN(c2cccc(C)c2C)CC1)CC3`?
Caspase-7 inhib: inconclusive; Tau filament bind: 266%; Hsp90 Hop PPI: -17%; 15-hLO inh: -16%; 15-hLO-2 inh: 20%

Results for NS(=O)(=O)c1ccc(N=Nc2ccc(O)c(C(=O)O)c2)cc1 ?
Caspase-7 inhib: -2%[11.5 µM]; Tau filament bind: 0%[11.4 µM]; Hsp90 Hop PPI: -8%[11 µM]; 15-hLO inh: -22%[11.4 µM]; 15-hLO-2 inh: -17%[11.4 µM]; Casp1 inh: -3%[11.5 µM]

Results for CCOc1cccc(CN2CCN(c3cccc(C(F)(F)F)c3)CC2)c1O ?
Caspase-7 inhib: -2%; Tau filament bind: -17%; Hsp90 Hop PPI: 4%; 15-hLO inh: -26%; 15-hLO-2 inh: 0%; Casp1 inh: -3%

What do the screens show for `Cn1c(=O)c2c(-c3ccccc3)n(-n3cnnc3)cc2n(C)c1=O`?
Caspase-7 inhib: -5%; Tau filament bind: 4%; Hsp90 Hop PPI: -21%; 15-hLO inh: 2%; 15-hLO-2 inh: 4%; Casp1 inh: -8%

Results for COc1ccc(-c2ccc(C#N)c(SCC(=O)OCc3ccccc3)n2)cc1OC ?
15-hLO-2 inh: -10%

How did CC1(C)Cn2c(nnc2-c2ccccc2)S1 do in these assays?
Caspase-7 inhib: 0%; Tau filament bind: -3%; Hsp90 Hop PPI: -5%; 15-hLO inh: 1%; 15-hLO-2 inh: 1%; Casp1 inh: 1%

What do the screens show for `Cc1ccc(S(=O)(=O)Oc2ccc(N=Nc3ccc(-c4ccc(N=Nc5c(O)ccc6cc(S(=O)(=O)O)cc(S(=O)(=O)O)c56)c(C)c4)cc3C)cc2)cc1`?
Caspase-7 inhib: -8%; Tau filament bind: 0.01µM*; Hsp90 Hop PPI: 0.05µM*; 15-hLO inh: inconclusive; 15-hLO-2 inh: 3.2µM*; Casp1 inh: -4%

Results for CCCc1cc(C(N)=O)c(NC(=O)c2cc(C)on2)s1 ?
Caspase-7 inhib: -9%; Tau filament bind: 32µM*; Hsp90 Hop PPI: -6%; 15-hLO inh: inconclusive; 15-hLO-2 inh: -20%; Casp1 inh: -3%

How did O=[N+]([O-])c1cccc(C(=Nc2ccccc2Cl)NO)c1 do in these assays?
15-hLO-2 inh: -1%

How did Cc1ccccc1NC(=O)Cn1nnc2c(cnn2-c2ccc(F)cc2)c1=O do in these assays?
15-hLO-2 inh: -30%

What do the screens show for `CCOC(=O)Nc1ccc2c(c1)N(C(=O)N1CCN(C)CC1)c1ccccc1S2`?
Caspase-7 inhib: -1%; Tau filament bind: 16µM*; Hsp90 Hop PPI: inconclusive; 15-hLO inh: -13%; 15-hLO-2 inh: 38%; Casp1 inh: -1%

What do the screens show for `Cc1cc(C)c(C#N)c(SCC(=O)c2cccs2)n1`?
Caspase-7 inhib: -2%; Tau filament bind: 2.5µM*; Hsp90 Hop PPI: 21%; 15-hLO inh: -8%; 15-hLO-2 inh: 1%; Casp1 inh: -4%

Results for COCCn1c(=O)c(-c2cc(F)cc(F)c2)nc2cnc(Oc3ccccc3)nc21 ?
Caspase-7 inhib: inconclusive; Tau filament bind: inconclusive; Hsp90 Hop PPI: -5%; 15-hLO inh: -10%; 15-hLO-2 inh: -2%

Results for C[N+](C)(C)CC(=O)N/N=C\c1c(O)ccc2ccccc12 ?
Caspase-7 inhib: -12%[11.5 µM]; Tau filament bind: 17%[11.4 µM]; Hsp90 Hop PPI: 3.2µM*; 15-hLO inh: 30%[11.4 µM]; 15-hLO-2 inh: 6%[11.4 µM]; Casp1 inh: inconclusive

Results for O=C(Cn1c(-c2ccccc2)noc1=O)Nc1ccc(S(=O)(=O)N2CCOCC2)cc1 ?
Caspase-7 inhib: -6%; Tau filament bind: 12%; Hsp90 Hop PPI: 0%; 15-hLO inh: -16%; 15-hLO-2 inh: -4%; Casp1 inh: 0%

Results for CCn1cnc2scc(-c3ccccc3)c2c1=O ?
Caspase-7 inhib: 0%; Tau filament bind: 8%; Hsp90 Hop PPI: -11%; 15-hLO inh: 3%; 15-hLO-2 inh: 1%; Casp1 inh: -1%

Results for CCOc1ccc(NCC(=O)Nc2ccc(C)cc2C)cc1 ?
Caspase-7 inhib: 0%; Tau filament bind: 32µM*; Hsp90 Hop PPI: -13%; 15-hLO inh: -13%; 15-hLO-2 inh: -13%; Casp1 inh: 1%

Results for COc1cccc(Cn2c(=O)c(C)nc3cnc(N4CCNCC4)nc32)c1 ?
Caspase-7 inhib: -11%; Tau filament bind: 0%; Hsp90 Hop PPI: -5%; 15-hLO inh: 14%; 15-hLO-2 inh: 41%; Casp1 inh: -7%

Results for Cc1ccc(N=Nc2c(O)ccc3cc(S(=O)(=O)O)ccc23)cc1 ?
Caspase-7 inhib: -3%[11.5 µM]; Tau filament bind: 3.2µM*; Hsp90 Hop PPI: inconclusive; 15-hLO inh: -8%[11.4 µM]; 15-hLO-2 inh: -6%[11.4 µM]; Casp1 inh: -1%[11.5 µM]

How did COC(=O)CCC(=O)Nc1sc2c(c1C#N)CCCC2 do in these assays?
Caspase-7 inhib: 1%; Tau filament bind: -6%; Hsp90 Hop PPI: 2%; 15-hLO inh: -12%; 15-hLO-2 inh: -11%; Casp1 inh: -1%
